Laboratory results taken from PubChem BioAssay (NCI).
Compounds without any hit were thinned out: in the full panel of roughly 83,000, 20% have a hit.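 Note: values are percent growth. 100 is the growth of untreated cells, values between 100 and 0 indicate rising inhibition; between -100 and 0 indicates cell death.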 Unmarked numbers belong to inactive results. Calls of active or inactive are those of the source. How the source made its calls: active means growth percent below 10; inactive means the rest.

Legend:
Experiment in all cases: NCI-60 one-dose screen, 48 h (100 = growth as untreated, 0 = no growth, -100 = all killed)
Settings in all cases: 10 µM unless noted
NCI-H23 lung = system: NCI-H23 lung
NCI-H322M lung = system: NCI-H322M lung
HOP-62 NSCLC = system: HOP-62 NSCLC
NCI-H460 lung = system: NCI-H460 lung
HOP-92 NSCLC = system: HOP-92 NSCLC
NCI-H522 lung = system: NCI-H522 lung
A549/ATCC NSCLC = system: A549/ATCC NSCLC
786-0 renal = system: 786-0 renal
COLO 205 colon = system: COLO 205 colon
DU-145 prostate = system: DU-145 prostate
K-562 leukemia = system: K-562 leukemia
MALME-3M melanoma = system: MALME-3M melanoma
MDA-MB-231 breast = system: MDA-MB-231 breast
RXF 393 renal = system: RXF 393 renal
SF-268 CNS = system: SF-268 CNS
SF-295 CNS = system: SF-295 CNS
SF-539 CNS = system: SF-539 CNS
UACC-257 melanoma = system: UACC-257 melanoma
M14 melanoma = system: M14 melanoma
HCT-15 colon = system: HCT-15 colon

SMILES	growth (NCI-H23 lung)	growth (NCI-H322M lung)	growth (HOP-62 NSCLC)	growth (NCI-H460 lung)	growth (HOP-92 NSCLC)	growth (NCI-H522 lung)	growth (A549/ATCC NSCLC)	growth (786-0 renal)	growth (COLO 205 colon)	growth (DU-145 prostate)	growth (K-562 leukemia)	growth (MALME-3M melanoma)	growth (MDA-MB-231 breast)	growth (RXF 393 renal)	growth (SF-268 CNS)	growth (SF-295 CNS)	growth (SF-539 CNS)	growth (UACC-257 melanoma)	growth (M14 melanoma)	growth (HCT-15 colon)
CCOc1cccc(/C=N/NC(=O)C(=O)Nc2cccc(C(F)(F)F)c2)c1O	43.4%	30.7%	39.1%	15.2%	43.8%	-0.686% (active)	21.3%	23%	11.5%	39.8%	21.7%	56.7%	31.7%	37.6%	35.4%	10%	11.7%	5.14% (active)	13.2%	22.3%
COc1ccc(C(=O)Nc2ccc3nc(N4CCCCC4)cc(C)c3c2)cc1OC	96.8%	117%	115%	51.9%	40.8%	98.3%	85.2%	85.4%	95.9%	83.9%	-18.6% (active)	64.8%	48.3%	92.3%	89.5%	48.6%	82.2%	102%	83.9%	31.6%
Nc1ccc(-c2nn3c(CCC(=O)c4nc5ncccc5[nH]4)nnc3s2)c(O)c1	83.1%	87.5%	85.7%	93.4%	85.4%	81.2%	89.6%	99.2%	99.6%	96.5%	105%	93%	71.2%	84.9%	73.5%	97.1%	89.1%	101%	96.5%	95.8%
COc1ccc(N(C)c2nc(N)nc3sc4c(c23)CCCC4)cc1	19.3%	52.6%	28.3%	3.58% (active)	36.5%	-13.7% (active)	15.4%	26.4%	-60.3% (active)	0.729% (active)	7.85% (active)	50.1%	25.5%	46.6%	30%	14.5%	-6.54% (active)	39%	1.13% (active)	4.87% (active)
FC(F)(F)c1cccc(CNC2CCN(CCc3ccccc3)CC2)c1	71.6%	84%	91.1%	59.8%	15.7%	86.7%	77.5%	78.6%	76.2%	59.1%	30.1%	74.8%	66.5%	84.1%	74.7%	81.7%	93.5%	87%	49.2%	86.8%
CCCCCCc1cc2cc(-c3csc(/C=C/c4ccccc4)n3)c(=O)oc2cc1O	54.5%	63.9%	34.9%	17.7%	-3.21% (active)	-30.7% (active)	28.7%	30.1%	-93.5% (active)	53.3%	-25.8% (active)	-79.9% (active)	-8.21% (active)	-9.75% (active)	17%	-55% (active)	-77.3% (active)	-78.3% (active)	-58.3% (active)	18.9%
O=C(CSc1nc2ccccc2c(=O)n1-c1ccccc1)Nc1ccc(C(=O)/C=C/c2ccc(Cl)cc2)cc1	93.4%	101%	107%	100%	97.1%	85.3%	97%	102%	108%	109%	90.8%	95.5%	93.3%	127%	115%	105%	113%	89.6%	101%	98.1%
CC/C(=C(\CC)c1ccc(OCC[N+](C)(C)C)cc1)c1ccc(OC)cc1	56.7%	99.3%	62.4%	40.1%	45.3%	32.7%	53%	91.1%	6.92% (active)	94.9%	30.4%	68.3%	71.9%	29%	61.2%	76.2%	59.9%	39%	58.1%	97.6%
